Source: PubChem BioAssay
FBW7 act: FBW7 E3 ligase activators, primary screen, biochemical, AlphaScreen, human; F-box/WD repeat-containing protein 7 (Homo sapiens), Q969H0; AlphaScreen FBW7–phospho-cyclin E peptide binding, activator screen; AID 1259310, 2017; hit rate 0.13% among 650,000; normalized activity (activation), % at 26.1 µM; in the data active means normalized activity above about 1.9%;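 further: purified mutant Fbw7 with reduced substrate affinity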
TEAD-YAP block: TEAD-YAP interaction inhibition, primary screen, TEAD-YAP interaction inhibitor project, luminescence, HEK-TIYL cells; hit rate 1.4% among 640,000; TEAD-Gal4/YAP UAS-luciferase luminescence; inhibition, % at 9.12 µM; in the data active means inhibition above about 32%
GPR151 activ: activators of human GPR151, primary screen, cell-based, PathHunter beta-arrestin, luminescence | G-protein coupled receptor 151 (Homo sapiens), Q8TDV0 | PathHunter beta-arrestin GPR151 cells | activation, % at 11.2 µM | hit rate 1% among 650,000 | AID 1508602, 2020; in the data active means activation above about 4.9%
Target sequence (Q8TDV0 whole entry, looked up): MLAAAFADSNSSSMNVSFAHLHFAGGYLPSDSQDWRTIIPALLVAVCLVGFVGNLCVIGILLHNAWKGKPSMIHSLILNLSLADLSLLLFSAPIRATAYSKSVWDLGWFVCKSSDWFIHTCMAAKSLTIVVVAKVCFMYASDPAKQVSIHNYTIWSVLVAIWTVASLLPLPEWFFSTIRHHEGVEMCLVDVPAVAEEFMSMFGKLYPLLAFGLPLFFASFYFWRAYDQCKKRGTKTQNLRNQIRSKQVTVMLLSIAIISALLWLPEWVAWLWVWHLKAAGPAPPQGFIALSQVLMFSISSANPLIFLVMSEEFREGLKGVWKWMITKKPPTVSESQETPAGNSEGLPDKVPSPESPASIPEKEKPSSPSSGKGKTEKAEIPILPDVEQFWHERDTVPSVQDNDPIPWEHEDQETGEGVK
MITF primary: MITF inhibitors, primary screen, biochemical, AlphaScreen, human | Microphthalmia-associated transcription factor (Homo sapiens), O75030 | hit rate 0.91% among 650,000 | inhibition, % at 2.6 µM | AlphaScreen MITF homodimerization, bead proximity signal; in the data active means inhibition above about 50%
GPR151 confirm: GPR151 activators, triplicate retest, confirmation, cell-based, PathHunter beta-arrestin, luminescence; shares compounds with GPR151 activ; 6,700 tested, under 10 active; GPR151 PathHunter beta-arrestin cells, 90 min; % of EA-reagent control over plate median; activation, % at 11.2 µM;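 active means mean percent activation across replicates above the confirmation screen cutoff of 4.91%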
GPR119 counter: GPR119 activators in beta-arrestin cells, counter-screen for GPR151 activator project, cell-based, PathHunter beta-arrestin, luminescence, triplicate. activation, % at 11.2 µM. hit rate 0.3% among 6,700. 90 min; 0 = compound-well median, 100 = enzyme-acceptor control. shares compounds with GPR151 activ;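 active means mean percent activation in the counterscreen above 29.09%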;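 further: counterscreen on off-target GPR119 to flag nonselective hits from the GPR151 activator screen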
Numbers stand for hits; – = inactive; · = no result shown; ! = not confirmed by another sample. Only some compounds are listed: those with a hit (about 3.5% of all), similar ones and a draw of the others.

SMILES	FBW7 act	TEAD-YAP block	GPR151 activ	MITF primary	GPR151 confirm	GPR119 counter
O=C(c1cnn2c1NC(c1cccs1)CC2C(F)(F)F)N1CCN(C(c2ccccc2)c2ccccc2)CC1 (stereo not drawn)	–	–	–	–	·	·
O=C(CSc1ncccc1-c1nc2ccccc2[nH]1)NCc1ccco1	–	–	–	–	·	·
CCOC(=O)c1cc(C)sc1NC(=O)c1cc(-c2ccc(CC(C)C)cc2)nc2ccccc12	–	–	–	–	·	·
COC(=O)c1ccc(C2C(C(=O)OCc3ccc(OC)cc3)=C(C)NC3=C2C(=O)CC(C)(C)C3)cc1 (stereo not drawn)	–	–	5.2	–	–	–
CCCCOc1ccc(OCCCC)c2c1NC1(N2)C(=O)Nc2ccc([N+](=O)[O-])cc21	–	–	5.1	–	–	–
O=C(NC(CO)C(=O)O)c1cncc(O)c1 (stereo not drawn)	–	–	–	–	·	·
COc1ccc(C)cc1S(=O)(=O)NC1CCCCCC1	–	–	–	–	·	·
CCOC(=O)C1=C(C)N=C2SCC(=O)N2C1c1cccc2ccccc12 (stereo not drawn)	–	–	7.6	–	–	–
Cc1ccc(C(=O)C2C(c3ccccc3F)NC(=O)NC2(O)C(F)(F)F)cc1 (stereo not drawn)	–	–	6.9	–	–	–
CC(=O)N1CCc2cc(Br)cc(S(=O)(=O)NCCN3CCCC3)c21	–	–	–	–	·	·
Nc1nc(-c2ccc(C(=O)NC3CC3)cc2)nc2c1ncn2C1CCCCC1	–	–	6.2	–	–	–
Cc1ccccc1Nc1nc(-c2c(C)nc3sccn23)cs1	–	–	–	–	·	·
COC(=O)Nc1nc2ccc(S(=O)c3ccccc3)cc2[nH]1 (stereo not drawn)	–	·	–	–	·	·
COc1ccc(-c2nc3c(c4c2C[C@H](c2ccccc2)OC4)CN(C(=O)NCc2ccco2)CC3)c(C)c1	–	·	5.9	–	–	–
Cc1c(N=CN(C)C)cc([N+](=O)[O-])cc1[N+](=O)[O-]	–	–	–	–	·	·
CCOC(=O)/C(N=Nc1cc(Cl)c(OC)cc1OC)=C(\C)O	–	–	4.9	–	–	–
NC(=O)c1c(NC(=O)CCSc2ccccc2)sc2c1CCCC2	–	–	–	–	·	·
c1ccc(-c2ccc(CN3CCSCC3)cc2)cc1	–	–	–	–	·	·
COc1cc(C)nc(N2CCC(C(N)=O)CC2)n1	–	–	5.2	–	–	–
O=C1NCN(c2ccccc2)C12CCN(CCCC(c1ccc(F)cc1)c1ccc(F)cc1)CC2	–	–	7.2!	–	–	–
CC(=O)NS(=O)(=O)c1ccc(NC(=O)COc2ccc(Br)cc2)cc1	–	–	5.8	–	–	–
Cc1cccc(C)c1NC(=O)CSc1ncn[nH]1	–	–	–	–	·	·
O=C(NCC1CCCN(Cc2ccc(CO)o2)C1)c1ccc(-c2ccccc2)cc1 (stereo not drawn)	–	–	16.5	–	–	–
Cc1ccc(-c2ccccc2CN2CCN(C)C(CCO)C2)o1 (stereo not drawn)	–	–	–	–	·	·
O=C(O)CCCn1c(=O)oc2ccccc21	–	–	–	–	·	·
SMILES	FBW7 act	TEAD-YAP block	GPR151 activ	MITF primary	GPR151 confirm	GPR119 counter
O=C(COc1ccc(F)cc1)Nc1cccc(C(=O)O)c1	–	–	6.5	–	–	–
O=C(Cc1ccc(F)cc1)Nc1nc2c(Cl)cccc2s1	–	–	–	–	·	·
CC1(C)Cc2nc3sc4c(=O)[nH]cnc4c3cc2CO1	–	–	–	–	·	·
Cc1cccc(NC(=O)C(=S)NC2CCCC2)c1C	–	–	8.2	–	–	–
NCCCNc1c2c(nc3cc(-c4cccc(F)c4)nn13)CCC2	–	–	–	–	·	·
COc1ccc(/C=N/NC(=O)c2ccc(=O)n(C)c2)cc1OC	–	–	10	–	–	–
COc1ccccc1C1CC(c2ccc(Cl)cc2)Nc2nnnn21 (stereo not drawn)	–	–	5.2	–	–	–
CCOc1ccc(NC(=O)c2nnn(-c3ccccc3OC)c2C)cc1	–	–	5.7	–	–	–
